{"source": "the supplement of paper PMC9023506", "note": "Where a name gives a salt, the structure may show the parent alone."}
{"system": "Danio rerio larvae (5 dpf)", "test": "startle response to 20-s acoustic pulses, difference vs DMSO (percentage points (treated minus DMSO)); higher = more of the behaviour than the DMSO vehicle control", "details": "10 µM; exposure time: 3 h pre-incubation + 3 h imaging", "method": "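5-dpf wild-type zebrafish larvae were imaged in 96-well plates. They were treated with 190 Tocris FDA-approved drugs at 10 µM (1 µl/ml DMSO) for 3 h before and 3 h during imaging at 28.5 °C, 48 larvae per drug. Automated image analysis gave % time moving and optomotor responses. Values are drug group mean minus DMSO vehicle mean (n=844), in percentage points, for 10 behaviours.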"}
{"smiles": "NS(=O)(=O)Cc1noc2ccccc12", "note": "[Zonisamide]", "startle response to 20-s acoustic pulses": 8.21}
{"smiles": "O=c1n(CCCN2CCN(c3cccc(Cl)c3)CC2)nc2ccccn12", "note": "[Trazodone hydrochloride]", "startle response to 20-s acoustic pulses": 2.64}
{"smiles": "Cc1cn([C@H]2C=C[C@@H](CO)O2)c(=O)[nH]c1=O", "note": "[Stavudine]", "startle response to 20-s acoustic pulses": -0.918}
{"smiles": "CNC(=O)c1cc(Oc2ccc(NC(=O)Nc3ccc(Cl)c(C(F)(F)F)c3)cc2)ccn1", "note": "[Sorafenib]", "startle response to 20-s acoustic pulses": -4.57}
{"smiles": "C/C(O)=C(\\C#N)C(=O)Nc1ccc(C(F)(F)F)cc1", "note": "[Teriflunomide]", "startle response to 20-s acoustic pulses": -4.42}
{"smiles": "OCCOCCN1CCN(C2=Nc3ccccc3Sc3ccccc32)CC1", "note": "[Quetiapine hemifumarate]", "startle response to 20-s acoustic pulses": -1.65}
{"smiles": "CCCc1nn(C)c2c(=O)[nH]c(-c3cc(S(=O)(=O)N4CCN(C)CC4)ccc3OCC)nc12", "note": "[Sildenafil citrate]", "startle response to 20-s acoustic pulses": 0.54}
{"smiles": "CC(C)(C(=O)O)c1ccc(C(O)CCCN2CCC(C(O)(c3ccccc3)c3ccccc3)CC2)cc1", "note": "(stereo not given) [Fexofenadine hydrochloride]", "startle response to 20-s acoustic pulses": 4}
{"smiles": "COc1cccc2c1C(=O)c1c(O)c3c(c(O)c1C2=O)C[C@@](O)(C(=O)CO)C[C@@H]3O[C@H]1C[C@H](N)[C@H](O)[C@H](C)O1", "note": "[Doxorubicin hydrochloride]", "startle response to 20-s acoustic pulses": 3.62}
{"smiles": "Cn1cnc([N+](=O)[O-])c1Sc1ncnc2[nH]cnc12", "note": "[Azathioprine]", "startle response to 20-s acoustic pulses": -1.29}
{"smiles": "COc1cc(Nc2c(C#N)cnc3cc(OCCCN4CCN(C)CC4)c(OC)cc23)c(Cl)cc1Cl", "note": "[Bosutinib]", "startle response to 20-s acoustic pulses": -0.606}
{"smiles": "CCOC(=O)[C@H](CCc1ccccc1)N[C@@H](C)C(=O)N1[C@H](C(=O)O)C[C@@H]2CCC[C@@H]21", "note": "[Ramipril]", "startle response to 20-s acoustic pulses": -1.54}
{"smiles": "CC(C)(C(=O)c1cccnc1)c1cccnc1", "note": "[Metyrapone]", "startle response to 20-s acoustic pulses": 3.51}
{"smiles": "CCCCC1=NC2(CCCC2)C(=O)N1Cc1ccc(-c2ccccc2-c2nnn[nH]2)cc1", "note": "[Irbesartan]", "startle response to 20-s acoustic pulses": 1.39}
{"smiles": "Nc1ncn([C@H]2C[C@H](O)[C@@H](CO)O2)c(=O)n1", "note": "[Decitabine]", "startle response to 20-s acoustic pulses": -0.522}
{"smiles": "CN(C)CCc1c[nH]c2ccc(C[C@H]3COC(=O)N3)cc12", "note": "[Zolmitriptan]", "startle response to 20-s acoustic pulses": 2.21}
{"smiles": "CNC(=O)c1ccccc1Sc1ccc2c(/C=C/c3ccccn3)n[nH]c2c1", "note": "[Axitinib]", "startle response to 20-s acoustic pulses": -7.73}
{"smiles": "O=C(O)c1cc(/N=N/c2ccc(S(=O)(=O)Nc3ccccn3)cc2)ccc1O", "note": "[Sulfasalazine]", "startle response to 20-s acoustic pulses": -1.02}
{"smiles": "CC(=O)Oc1ccccc1C(=O)O", "note": "[Aspirin]", "startle response to 20-s acoustic pulses": -4.27}
{"smiles": "CC(C)CN(C[C@@H](O)[C@H](Cc1ccccc1)NC(=O)O[C@H]1CO[C@H]2OCC[C@H]21)S(=O)(=O)c1ccc(N)cc1", "note": "[Darunavir]", "startle response to 20-s acoustic pulses": -1.98}
{"smiles": "Clc1ccc2nsnc2c1NC1=NCCN1", "note": "[Tizanidine hydrochloride]", "startle response to 20-s acoustic pulses": -1.69}
{"smiles": "Cc1cccc(CN2CCN(C(c3ccccc3)c3ccc(Cl)cc3)CC2)c1", "note": "(stereo not given) [Meclizine dihydrochloride]", "startle response to 20-s acoustic pulses": -8.16}
{"smiles": "COc1ccccc1Oc1c(NS(=O)(=O)c2ccc(C(C)(C)C)cc2)nc(-c2ncccn2)nc1OCCO", "note": "[Bosentan]", "startle response to 20-s acoustic pulses": 6.71}
{"smiles": "O=C(Nc1c(Cl)cncc1Cl)c1ccc(OC(F)F)c(OCC2CC2)c1", "note": "[Roflumilast]", "startle response to 20-s acoustic pulses": 1.99}
{"smiles": "CN1CC(=O)N2[C@H](c3ccc4c(c3)OCO4)c3[nH]c4ccccc4c3C[C@@H]2C1=O", "note": "[Tadalafil]", "startle response to 20-s acoustic pulses": 7.96}
{"smiles": "Nc1cccc2c1CN(C1CCC(=O)NC1=O)C2=O", "note": "(stereo not given) [Lenalidomide]", "startle response to 20-s acoustic pulses": -5.01}
{"smiles": "C[C@]12CC[C@@H]3c4ccc(O)cc4C[C@@H](CCCCCCCCC[S+]([O-])CCCC(F)(F)C(F)(F)F)[C@H]3[C@@H]1CC[C@@H]2O", "note": "(stereo not given in full)", "startle response to 20-s acoustic pulses": 0.769}
{"smiles": "CC(C)c1nc(CN(C)C(=O)N[C@H](C(=O)N[C@@H](Cc2ccccc2)C[C@H](O)[C@H](Cc2ccccc2)NC(=O)OCc2cncs2)C(C)C)cs1", "note": "[Ritonavir]", "startle response to 20-s acoustic pulses": 1.92}
{"smiles": "CC(=O)NC[C@H]1CN(c2ccc(N3CCOCC3)c(F)c2)C(=O)O1", "note": "[Linezolid]", "startle response to 20-s acoustic pulses": 2.02}
{"smiles": "Cc1ccc(N(CC2=NCCN2)c2cccc(O)c2)cc1", "note": "[Phentolamine Mesylate]", "startle response to 20-s acoustic pulses": -1.56}
{"smiles": "Cc1ccsc1C(=CCCN1CCC[C@@H](C(=O)O)C1)c1sccc1C", "note": "[Tiagabine hydrochloride]", "startle response to 20-s acoustic pulses": 5.98}
{"smiles": "Nc1ccn([C@@H]2O[C@H](CO)[C@@H](O)C2(F)F)c(=O)n1", "note": "[Gemcitabine hydrochloride]", "startle response to 20-s acoustic pulses": 3.92}
{"smiles": "Nc1ncn([C@@H]2O[C@H](CO)[C@@H](O)[C@H]2O)c(=O)n1", "note": "[5-Azacytidine]", "startle response to 20-s acoustic pulses": 2.64}
{"smiles": "O=C(O[C@@H]1C[C@@H]2C[C@H]3C[C@H](C1)N2CC3=O)c1c[nH]c2ccccc12", "note": "[Dolasetron mesylate]", "startle response to 20-s acoustic pulses": 2.42}
{"smiles": "Cc1ccc(O)c([C@H](CCN(C(C)C)C(C)C)c2ccccc2)c1", "note": "[Tolterodine L-tartrate]", "startle response to 20-s acoustic pulses": -5.76}
{"smiles": "Cc1nc(Nc2ncc(C(=O)Nc3c(C)cccc3Cl)s2)cc(N2CCN(CCO)CC2)n1", "note": "[Dasatinib]", "startle response to 20-s acoustic pulses": 0.79}
{"smiles": "CCOC(=O)N1CCC(=C2c3ccc(Cl)cc3CCc3cccnc32)CC1", "note": "[Loratidine]", "startle response to 20-s acoustic pulses": 14.8}
{"smiles": "CC(C)N(CCCCOCC(=O)NS(C)(=O)=O)c1cnc(-c2ccccc2)c(-c2ccccc2)n1", "note": "[Selexipag]", "startle response to 20-s acoustic pulses": -1.31}
{"smiles": "COc1cc2nc(N3CCN(C(=O)C4COc5ccccc5O4)CC3)nc(N)c2cc1OC", "note": "(stereo not given) [Doxazosin mesylate]", "startle response to 20-s acoustic pulses": 7.2}
{"smiles": "C[C@H]1O[C@H](O[C@H]2[C@H](O)[C@@H](O)[C@@H](O[C@H]3[C@H](O)[C@@H](O)C(O)O[C@@H]3CO)O[C@@H]2CO)[C@H](O)[C@@H](O)[C@@H]1N[C@H]1C=C(CO)[C@@H](O)[C@H](O)[C@H]1O", "note": "(stereo not given in full) [Acarbose]", "startle response to 20-s acoustic pulses": -6.81}
